JMJD2A Tudor: inhibitors of human JMJD2A Tudor domain; O75164; AlphaScreen JMJD2A-Tudor / H3K4me3 peptide binding; Potency, µM (series often up to 114 µM), actives largely listed as inhibitors; hit rate 4.4% among 390,000; AID 504339; further: nearly all actives have a fitted effect of over 50% in size
HP1b chromo inh: inhibitors of HP1-beta chromodomain binding to methylated histone tails | P83916 | AlphaScreen HP1-beta / biotin-H3K9me3 peptide binding | Potency, µM (highest dose often 114 µM), most hits filed as inhibitors | hit rate 0.56% among 390,000 | AID 540317; further: nearly all actives have a fitted effect of over 70% in size
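AlphaScreen: HP1-beta (50 nM) preformed 30 min with biotin-H3(1-18)K9me3 peptide (50 nM) in PBS pH 7.4, 0.01% Tween-20. Compound added for 30 min at RT, then streptavidin donor/nickel chelate acceptor beads (10 ug/mL) for 30 min.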
G9a inh: G9a (human) methyltransferase inhibition; Q96KQ7; G9a H3K9 monomethylation, AlphaScreen, 2 h; Potency, µM (titrated, usually from 102 µM), hits mostly inhibitors; hit rate 8.8% among 350,000; AID 504332; further: nearly all actives have a fitted effect of over 75% in size
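G9a (20 nM) was preincubated 15 min with compound, then reacted 2 h at room temperature with 500 nM biotin-H3K9 peptide and 20 µM SAM. Monomethyl-H3K9 detected by AlphaScreen using anti-H3K9me1 antibody.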
Six1-Eya2 inh: Six1/Eya2 interaction inhibition; activity change, % (test concentration not listed); Q15475+O00167; hit rate 0.56% among 360,000; AlphaScreen GST-Six1/His-Eya2 binding, biochemical; stronger effect = lower value; in the data active means activity change below about -65%; inconclusive means mostly about -30% to -63%
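Six1/Eya2 binding was read as AlphaScreen signal after compounds were pinned into GST-Six1 plus His-tagged Eya2 (5X stock 250/500 nM) in pH 8.0 Tris/NaCl/TCEP buffer, beads added, then incubated 1 h, 37 C, dark.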
CtBP-E1A blk: blocks the CtBP interaction with E1A; AlphaScreen GST-E1A/His-CtBP binding, 1536-well; stronger effect = lower value; activity change, % (concentration not given with the values); hit rate 0.49% among 340,000; in the data active means activity change below about -65%; inconclusive means mostly about -30% to -63%
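Steps: dispense buffer (Tris pH 8.0, NaCl 300 mM, TCEP 1 mM, BSA, Tween 20); add 5X protein mix (GST-E1A, His-CtBP, 125 nM each); pin 23 nL compound; 2 h at 37 °C, dark; add 5X beads (50 ug/mL); 1 h; read.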
BAZ2B block: blocks human BAZ2B; Q9UIF8; AlphaScreen BAZ2B-H3K14Ac peptide displacement; Potency, µM (highest dose often 114 µM), hits mostly inhibitors; hit rate 4.4% among 360,000; AID 504333; further: nearly all actives have a fitted effect of over 60% in size
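BAZ2B 50 nM plus b-H3(5-23)K14Ac 50 nM, PBS pH 7.4/0.01% Tween-20, 30 min RT; compound added (max 110 uM), 30 min RT; streptavidin donor/Ni-chelate acceptor beads 10 ug/mL final, 20 min dark; AlphaScreen read.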
Hits are given with their value; i = inactive; ? = inconclusive; nt = no result shown; [ ] = dose if it differs, or a comment. The list is not random: actives were taken first. Their share in the collection is about 10%. Unless noted, the call rests on the fitted dose curve; in most records, active means well fitted inhibition curve with a large enough effect; inconclusive means small, poorly fitted or top-dose-only effect; inactive means no such curve, though single readings can be large or run the other way.

SMILES	JMJD2A Tudor	HP1b chromo inh	G9a inh	Six1-Eya2 inh	CtBP-E1A blk	BAZ2B block
O=C(Cc1ccc2c(c1)OCCO2)c1c(O)cc(O)cc1O	?	i	i	i	i	i
CN1CCN(CC(=O)NN(Cc2ccccc2)c2ccccc2)CC1	7.94µM	?	nt	i	i	i
COc1ccc(N=Nc2c(C)[nH]c3ccccc23)cc1	50µM	?	nt	i	i	nt
Cc1cc(C)n2nc(SCc3cccc(S(=O)(=O)N(C)C)c3)nc2n1	i	i	45µM	i	i	i
O=C(Cc1cccs1)Nc1ccc(S(=O)(=O)N2CCCC2)cc1	?	i	?	i	i	50µM
O=C(Nc1ccc(F)cc1)Nc1cc(S(=O)(=O)N2CCOCC2)ccc1N1CCCC1	i	i	35µM	i	i	?
CCNC(=O)C1CCCN(c2nn3cc(-c4ccc(C)cc4)nc3s2)C1 (stereo not given)	i	i	i	nt	nt	i
Cc1ccc(C(=O)Nc2nncs2)cc1S(=O)(=O)N1CCOCC1	i	i	i[12.7 µM]	i	i	i
COc1ccccc1NC(=O)C(C(C)C)N1C(=O)c2ccccc2C1=O (stereo not given)	i	i	nt	i	i	i
Cc1ccc(-c2csc(NC(=O)CSc3nc(C)cc(=O)[nH]3)n2)cc1	?	i	45µM	i	i	?
Cc1ccc(Nc2nc(N)nc(CSc3nnnn3-c3ccccc3)n2)cc1	89µM	i	i[12.7 µM]	i	i	?
COc1cc(C(F)(F)F)c(C(=O)NCc2cccc(Cl)c2)cn1	i	i	79µM	i	i	i
O=[N+]([O-])c1ccc(/C=N/Nc2ccc3ccccc3c2)o1	7.1µM	?	10µM	?	?	8.9µM
COc1ccc(-c2nnc(SCC(=O)N3CCCCC3)o2)cc1	i	i	i	i	i	i
COc1cc(C2SC[C@H]3C(=O)N(c4ccccc4)C(=O)N23)cc(OC)c1OC (stereo not given in full)	i	i	i	nt	nt	i
NS(=O)(=O)c1ccc(CCNC(=O)CCCOc2ccccc2)cc1	i	i	i	i	i	i
Cc1nnn(C23CC4CC(CC(CC(=O)Nc5ccc(C)c(C)c5)(C4)C2)C3)n1	i	i	?	i	i	i
CC(=O)Nc1cccc(C(=O)N/N=C/c2cccnc2)c1	45µM	i	i	i	i	i
COc1ccc(S(=O)(=O)N2CCN(Cc3ccc(Cl)cc3)CC2)cc1	10µM	?	2.51µM	i	i	?
COCCSc1ccccc1C(=O)Nc1nnc(C)s1	i	i	?	i	i	i
COc1ccc(N=C2SC(C(N)=O)CC(=O)N2Cc2ccc3c(c2)OCO3)cc1 (stereo not given)	79.4µM	i	i	i	nt	79.4µM
COc1cccc(/C=N/n2c(CO)nc3ccccc32)c1OC	i	i	i	i	i	i
COc1ccc(OC)c(S(=O)(=O)Nc2ccc3[nH]c(=O)[nH]c3c2)c1	i	i	i	i	i	i
COC(=O)c1ccc(C2c3[nH]c4ccccc4c3C[C@H]3C(=O)N(C)CC(=O)N23)cc1 (stereo not given in full)	i	i	?	i	i	i
CCOc1ccc(/C(O)=C2\C(=O)C(=O)N(CCOCCO)C2c2ccccc2OC)cc1 (stereo not given)	18µM	i	i	i	i	i
SMILES	JMJD2A Tudor	HP1b chromo inh	G9a inh	Six1-Eya2 inh	CtBP-E1A blk	BAZ2B block
CCC(=O)NC1Cc2ccccc2C(c2ccccc2)C1 (stereo not given)	nt	nt	i	nt	nt	nt
O=C1COc2ccc(C(=O)COC(=O)c3ccc([N+](=O)[O-])cc3Cl)cc2N1	i	i	40µM	i	i	i
Cc1nc2ccccc2c(=O)n1-c1ccc(F)c(NS(=O)(=O)c2ccccc2F)c1	i	i	i	i	i	i
CC1CCC(O)C/C1=C\C=C1/CCCC2(C)C1CCC2C(C)/C=C/C(C)C(C)C (stereo not given)	nt	nt	i[12.7 µM]	nt	nt	nt
Cc1ccc2c(c1)N/C(=C(\C=C(/Cl)[N+](=O)[O-])[N+](=O)[O-])N2	nt	nt	22µM	nt	nt	i
Fc1ccc2c(c1)C1C=CCC1C(c1cc3c(cc1Br)OCO3)N2 (stereo not given)	45µM	i	i[12.7 µM]	i	i	i
COc1ccccc1NC(=O)Cn1c(=O)c(CNc2ccccc2)cc2cc(OC)c(OC)cc21	i	i	?	nt	nt	i
CSc1ccccc1NC(=O)C1=COCCO1	i	i	nt	i	i	i
O=C1CCc2cccc(O)c2N1	79µM	i	nt	i	i	nt
COC(=O)c1c(C)[nH]c(C)c1-c1cccc([N+](=O)[O-])c1	i	i	56.2µM	i	i	?
O=C(Nc1nnc(SCC(=O)N2CCOCC2)s1)c1ccccc1	?	i	10µM	i	i	i
